Laboratory results as given in ChEMBL document CHEMBL1961873, “Compounds: GSK PKIS; Assays: Nanosyn kinase panel” (2012).

Experiments:
[1] = target: Glycogen synthase kinase-3 beta (Homo sapiens) (UniProt P49841); settings: at 1 µM;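 note: reported values are mean percent inhibition of GSK3B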
[2] = target: Homeodomain-interacting protein kinase 1 (Homo sapiens) (UniProt Q86Z02); settings: at 0.1 µM
[3] = target: Homeodomain-interacting protein kinase 1 (Homo sapiens) (UniProt Q86Z02); settings: at 1 µM
[4] = target: T1, Homeodomain-interacting protein kinase 4 (Homo sapiens) (UniProt Q8NE63); settings: at 0.1 µM
T1 sequence (whole entry): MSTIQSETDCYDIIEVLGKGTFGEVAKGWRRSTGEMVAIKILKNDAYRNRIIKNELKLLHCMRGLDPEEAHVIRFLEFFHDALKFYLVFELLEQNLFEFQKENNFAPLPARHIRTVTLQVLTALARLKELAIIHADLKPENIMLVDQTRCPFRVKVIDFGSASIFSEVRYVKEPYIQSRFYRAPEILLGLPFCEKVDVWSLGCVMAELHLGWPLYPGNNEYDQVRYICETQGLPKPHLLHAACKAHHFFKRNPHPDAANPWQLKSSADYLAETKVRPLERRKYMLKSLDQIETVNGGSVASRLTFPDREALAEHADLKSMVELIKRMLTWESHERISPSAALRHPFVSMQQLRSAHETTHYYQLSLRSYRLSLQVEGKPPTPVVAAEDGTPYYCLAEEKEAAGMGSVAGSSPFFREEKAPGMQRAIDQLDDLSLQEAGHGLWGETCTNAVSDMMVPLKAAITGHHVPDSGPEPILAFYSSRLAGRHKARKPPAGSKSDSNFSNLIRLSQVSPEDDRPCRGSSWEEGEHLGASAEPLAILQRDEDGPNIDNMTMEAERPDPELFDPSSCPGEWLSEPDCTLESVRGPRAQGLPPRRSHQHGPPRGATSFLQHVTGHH

[5] = target: T1, Homeodomain-interacting protein kinase 4 (Homo sapiens); settings: at 1 µM
[6] = target: Mitogen-activated protein kinase 9 (Homo sapiens) (UniProt P45984); settings: at 0.1 µM
Sequence of Mitogen-activated protein kinase 9 (Homo sapiens) (P45984 whole entry, looked up): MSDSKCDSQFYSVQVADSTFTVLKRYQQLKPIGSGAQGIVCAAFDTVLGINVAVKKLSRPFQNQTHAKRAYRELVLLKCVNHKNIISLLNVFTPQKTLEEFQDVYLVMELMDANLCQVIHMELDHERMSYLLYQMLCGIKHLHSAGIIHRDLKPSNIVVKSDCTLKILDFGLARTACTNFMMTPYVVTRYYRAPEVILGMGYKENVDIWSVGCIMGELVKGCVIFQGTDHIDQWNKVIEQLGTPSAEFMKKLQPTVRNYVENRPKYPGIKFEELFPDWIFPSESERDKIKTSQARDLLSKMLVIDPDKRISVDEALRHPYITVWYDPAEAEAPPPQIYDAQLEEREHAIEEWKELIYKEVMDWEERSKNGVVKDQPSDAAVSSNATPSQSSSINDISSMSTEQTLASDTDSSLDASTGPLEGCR

[7] = target: Mitogen-activated protein kinase 9 (Homo sapiens) (UniProt P45984); settings: at 1 µM
[8] = target: Mitogen-activated protein kinase 1 (Homo sapiens) (UniProt P28482); settings: at 0.1 µM
Sequence of Mitogen-activated protein kinase 1 (Homo sapiens) (P28482 whole entry): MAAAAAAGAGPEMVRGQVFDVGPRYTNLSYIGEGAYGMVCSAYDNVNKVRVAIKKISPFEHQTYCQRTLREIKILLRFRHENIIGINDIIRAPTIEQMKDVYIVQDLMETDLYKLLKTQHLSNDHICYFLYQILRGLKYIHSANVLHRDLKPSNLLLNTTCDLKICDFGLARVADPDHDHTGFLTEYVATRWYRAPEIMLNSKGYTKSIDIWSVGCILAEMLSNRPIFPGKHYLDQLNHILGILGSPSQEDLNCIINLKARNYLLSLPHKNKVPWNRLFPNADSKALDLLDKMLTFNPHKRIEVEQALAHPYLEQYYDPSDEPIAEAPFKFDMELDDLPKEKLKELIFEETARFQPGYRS

[9] = target: Mitogen-activated protein kinase 1 (Homo sapiens) (UniProt P28482); settings: at 1 µM
[10] = target: Mitogen-activated protein kinase 3 (Homo sapiens) (UniProt P27361); settings: at 0.1 µM;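 note: each value is a mean inhibition figure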
Sequence of Mitogen-activated protein kinase 3 (Homo sapiens) (P27361 whole entry): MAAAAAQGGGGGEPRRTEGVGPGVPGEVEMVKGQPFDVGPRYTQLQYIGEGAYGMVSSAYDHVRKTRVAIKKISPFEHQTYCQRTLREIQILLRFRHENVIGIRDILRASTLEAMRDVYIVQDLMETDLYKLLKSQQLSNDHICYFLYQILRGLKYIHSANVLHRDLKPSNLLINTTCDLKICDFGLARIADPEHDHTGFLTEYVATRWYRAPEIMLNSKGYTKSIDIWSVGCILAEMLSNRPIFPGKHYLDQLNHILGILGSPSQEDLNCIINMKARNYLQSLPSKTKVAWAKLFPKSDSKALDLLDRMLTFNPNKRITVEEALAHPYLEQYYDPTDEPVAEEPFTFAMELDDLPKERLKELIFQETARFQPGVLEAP

Sequence of Glycogen synthase kinase-3 beta (Homo sapiens) (P49841 whole entry, looked up): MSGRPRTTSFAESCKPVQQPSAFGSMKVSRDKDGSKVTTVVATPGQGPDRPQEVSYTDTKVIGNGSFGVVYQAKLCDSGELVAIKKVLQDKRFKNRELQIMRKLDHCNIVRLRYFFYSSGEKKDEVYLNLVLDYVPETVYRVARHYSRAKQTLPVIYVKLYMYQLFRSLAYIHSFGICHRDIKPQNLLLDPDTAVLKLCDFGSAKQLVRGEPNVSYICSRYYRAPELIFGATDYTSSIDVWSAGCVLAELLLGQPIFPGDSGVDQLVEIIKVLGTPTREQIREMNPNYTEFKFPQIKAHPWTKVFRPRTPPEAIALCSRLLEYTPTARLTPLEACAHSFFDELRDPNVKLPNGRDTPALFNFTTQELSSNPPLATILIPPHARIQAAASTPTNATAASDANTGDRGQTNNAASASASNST
Sequence of Homeodomain-interacting protein kinase 1 (Homo sapiens) (Q86Z02 whole entry, looked up): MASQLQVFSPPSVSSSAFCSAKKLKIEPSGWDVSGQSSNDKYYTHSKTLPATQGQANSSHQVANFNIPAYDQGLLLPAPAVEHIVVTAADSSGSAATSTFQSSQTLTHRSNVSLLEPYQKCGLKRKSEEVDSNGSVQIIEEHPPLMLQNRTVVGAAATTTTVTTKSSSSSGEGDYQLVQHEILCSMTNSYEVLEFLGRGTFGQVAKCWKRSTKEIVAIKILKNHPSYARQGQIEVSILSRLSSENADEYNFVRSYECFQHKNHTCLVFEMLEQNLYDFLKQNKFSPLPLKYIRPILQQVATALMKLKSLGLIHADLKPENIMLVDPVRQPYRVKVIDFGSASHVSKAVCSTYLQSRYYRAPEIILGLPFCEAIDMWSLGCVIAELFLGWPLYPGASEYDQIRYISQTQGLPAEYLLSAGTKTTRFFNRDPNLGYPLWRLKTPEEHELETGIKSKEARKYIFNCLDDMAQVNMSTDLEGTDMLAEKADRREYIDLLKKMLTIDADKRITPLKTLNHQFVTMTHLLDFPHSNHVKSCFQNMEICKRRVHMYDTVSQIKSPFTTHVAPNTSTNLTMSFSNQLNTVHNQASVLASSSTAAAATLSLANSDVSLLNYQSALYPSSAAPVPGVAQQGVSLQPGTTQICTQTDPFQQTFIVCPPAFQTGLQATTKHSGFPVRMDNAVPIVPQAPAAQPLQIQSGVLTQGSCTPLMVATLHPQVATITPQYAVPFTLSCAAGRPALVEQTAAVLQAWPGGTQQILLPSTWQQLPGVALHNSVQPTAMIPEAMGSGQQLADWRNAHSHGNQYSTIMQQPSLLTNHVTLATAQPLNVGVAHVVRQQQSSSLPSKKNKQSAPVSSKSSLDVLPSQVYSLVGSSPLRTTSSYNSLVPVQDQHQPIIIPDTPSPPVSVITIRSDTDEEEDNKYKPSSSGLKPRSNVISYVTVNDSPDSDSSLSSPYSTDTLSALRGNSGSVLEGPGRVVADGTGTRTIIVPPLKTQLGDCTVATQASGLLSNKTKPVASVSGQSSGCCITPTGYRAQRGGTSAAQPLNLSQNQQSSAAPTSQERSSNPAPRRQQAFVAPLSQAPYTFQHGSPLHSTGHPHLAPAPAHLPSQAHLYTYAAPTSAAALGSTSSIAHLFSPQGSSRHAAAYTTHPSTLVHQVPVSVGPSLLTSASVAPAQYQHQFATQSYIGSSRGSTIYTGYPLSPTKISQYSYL

SMILES | inhibition [1] | inhibition [2] | inhibition [3] | inhibition [4] | inhibition [5] | inhibition [6] | inhibition [7] | inhibition [8] | inhibition [9] | inhibition [10]
NCc1ccc(-n2c(-c3nonc3N)nc3cnccc32)cc1 | 60.1% | 1.51% | 9.18% | 0.98% | 5.32% | 7.98% | 6.05% | 6.45% | 8.32% | 4.41%
COc1ccc(C2=C(N3CCc4ccccc43)C(=O)NC2=O)cc1 |  | 4.48% | 8.68% | 3.35% | 4.04% | 3.78% | 7.16% | -0.01% | 5.89% | 4.13%
CCc1ccc(Oc2nccc(-c3c(-c4ccc(F)cc4)ncn3C3CCNCC3)n2)cc1 | 7.29% | -2.3% | 1.77% | 0.48% | 2.99% |  |  | 6.77% | 11.6% | 5.92%
COc1cc2ncn(-c3cc(OCCc4ccccc4)c(C(N)=O)s3)c2cc1OC | 0.1% | -0.4% | 3.92% | 2.74% | 19.1% | 4.17% | 3.52% | 1.47% | 3.64% | 0.38%
O=C1NC(=O)C(c2cccc(Cl)c2)=C1Nc1ccc(Cl)c(C(=O)O)c1 |  | 2.03% | 1.77% | 1.36% | 0.39% | 1.14% | 3.47% | 11% | 5.36% | 5.36%
c1ccc(Oc2ccc(Nc3ncc(-c4ccccc4)o3)cc2)cc1 | 7.42% | 1.51% | 3.29% | -0.61% | 1.2% | 0.54% | 2.94% | -1.99% | 6.11% | 1.01%
C#Cc1cccc(Nc2ncnc3ccc(OCCCCNCCS(C)(=O)=O)cc23)c1 | 1.89% | -3.09% | -1.22% | 4.39% | 24.9% | 3.91% | 4.58% | 5.06% | 5.46% | 4.38%
Nc1nccc(-c2c(-c3ccc(F)cc3)ncn2C2CCC(O)CC2)n1 (configuration not stated) | 14.1% | 2.2% | 4% | 1.22% | 3.26% | 9.42% | 53.3% |  | -2.72% | -0.59%
COc1cccc(/C=N/Nc2ncnc3c2cnn3-c2cccc(OC)c2)c1 | 51.1% | -1.82% | 2.63% | 0.49% | 4.13% | 3.29% | 5.5% | 5.68% |  | 3.77%
NC(=O)Cc1ccccc1Oc1nccc(-c2c(-c3ccc(F)cc3)ncn2C2CCNCC2)n1 | 1.98% | 0.04% | -0.28% | 1.66% | 3.18% |  |  | 0.51% | 4.48% | 1.47%
C[C@@H](Oc1cc(-n2cnc3ccc(OC4CCN(C)CC4)cc32)sc1C(N)=O)c1ccccc1Cl | -0.12% | -4.32% | 2.08% | 3.54% | 28.7% | 1.24% | 5.06% | 5.74% | 6.64% | 3.11%
FC(F)(F)c1cccc(Nc2nccc(-c3cnn4nc(-c5ccccc5)ccc34)n2)c1 |  | 7.68% | 51.8% | 6.64% | 35.8% | -0.53% | -1.92% | 4.13% | 3.46% | 0.87%
Fc1ccc(-c2ncn(C3CCNCC3)c2-c2ccnc(Oc3ccc(F)c(F)c3)n2)cc1 | 2.53% | -6.31% | -2.14% | 0.46% | 1.77% |  |  | 4.93% | 6.35% | 3.84%
CS(=O)(=O)CCNCc1ccc(-c2ccc3ncnc(Nc4ccc(OCc5ccccc5)c(Br)c4)c3c2)o1 | -1.69% | -5.84% | -4.53% | 0.44% | 2.6% | 2.5% | 0.7% | 5.3% | 4.08% | 5.25%
O=C(Nc1ccc(Oc2ccc3[nH]c(NC(=O)c4ccccc4)nc3c2)cc1)Nc1cc(C(F)(F)F)ccc1F | 7.73% | -0.21% | 0.17% | 9.12% | 47.7% | 3.43% | 6.62% | 2.12% | 2.7% | 4.31%
COc1cc(Nc2ncc(-c3ccccc3)o2)cc(OC)c1OC | 35.8% |  | 11.2% | 0.61% | 3.87% | -3.91% | -3.35% | -2.3% | -1.83% | 0.83%
NS(=O)(=O)c1ccc(Nc2cc(-c3ccc(O)c(F)c3)n[nH]2)cc1 | 38% | 0.97% | 16.1% | 1.96% | 10.4% | -1.59% | 2.43% |  | -4.87% | -1.57%
COc1cc(Nc2ncc3c(C)nc(-c4cccc(C(F)(F)F)c4)n3n2)cc(OC)c1OC | 28.1% | 4.84% | 26.8% | 1.83% | 9.08% | 0.45% | 4.58% | 5.55% | 13% | 4.86%
